Bioassay records: PubChem BioAssay, National Center for Advancing Translational Sciences (NCATS)
A selection: hits, their analogues and other compounds. The true share with any hit is near 2.8%.
POLI inh – qHTS for Inhibitors of Polymerase Iota; Pol iota fluorescent replication assay, 10 min; hit rate 1% among 390,000; Potency, µM (highest dose often 115 µM), without a hit: at the highest dose activity, negative = inhibition, hits mostly inhibitors; DNA polymerase iota (Homo sapiens), Q9UNA4; note: potency is the fitted concentration of half-maximal effect
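Pol iota at 10 nM preincubated 15 min with compounds at room temperature; reaction started with fluorescent substrate, 50 nM final. Fluorescence read kinetically at 0 and 10 min; buffer-only wells as negative control.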
Pol kappa inh-1 – qHTS for Inhibitors of Polymerase Kappa; DNA polymerase kappa (Homo sapiens), Q9UBT6; purified Pol kappa, fluorescent DNA synthesis assay, 10 min; Potency, µM (series often up to 107 µM), for inactives: top-dose activity, negative = inhibition, most hits filed as inhibitors; hit rate 0.53% among 400,000; AID 588579, 2011; note: potency is the fitted concentration of half-maximal effect; % is set by controls: 0 for no effect and ±100 for the full control effect
Target sequence (Q9UBT6 whole entry, looked up): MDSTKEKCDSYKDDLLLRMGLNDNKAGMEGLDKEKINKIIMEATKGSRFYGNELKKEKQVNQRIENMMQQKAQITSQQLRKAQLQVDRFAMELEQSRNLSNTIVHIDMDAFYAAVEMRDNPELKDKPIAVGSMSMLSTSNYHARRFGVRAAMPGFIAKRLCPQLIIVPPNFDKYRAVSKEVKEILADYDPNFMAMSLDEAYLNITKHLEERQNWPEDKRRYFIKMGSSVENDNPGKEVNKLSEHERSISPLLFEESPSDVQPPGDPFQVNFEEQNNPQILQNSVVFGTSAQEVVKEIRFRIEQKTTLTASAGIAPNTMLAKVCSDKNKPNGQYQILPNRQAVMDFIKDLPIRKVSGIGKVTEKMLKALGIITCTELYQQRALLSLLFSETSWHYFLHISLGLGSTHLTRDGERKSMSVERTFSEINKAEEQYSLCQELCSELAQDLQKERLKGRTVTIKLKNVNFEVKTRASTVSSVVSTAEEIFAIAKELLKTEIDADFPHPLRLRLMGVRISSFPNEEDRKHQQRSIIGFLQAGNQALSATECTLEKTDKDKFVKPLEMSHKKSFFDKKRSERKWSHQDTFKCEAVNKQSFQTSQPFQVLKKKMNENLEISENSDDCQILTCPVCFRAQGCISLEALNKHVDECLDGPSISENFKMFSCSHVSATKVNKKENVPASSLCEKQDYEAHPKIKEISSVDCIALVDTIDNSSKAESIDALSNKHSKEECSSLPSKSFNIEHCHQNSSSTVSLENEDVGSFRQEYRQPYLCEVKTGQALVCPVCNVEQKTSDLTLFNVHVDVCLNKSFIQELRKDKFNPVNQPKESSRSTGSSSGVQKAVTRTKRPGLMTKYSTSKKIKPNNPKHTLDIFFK
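Kinetic fluorescence readout at 0 and 10 min followed reaction start with substrate at 50 nM final. Beforehand, enzyme (10 nM Pol kappa) stood 15 min with compound at room temperature; buffer-only wells were negative controls.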
WRN inhibitor – qHTS for Inhibitors of WRN Helicase | Bifunctional 3'-5' exonuclease/ATP-dependent helicase WRN (Homo sapiens), Q14191 | WRN helicase unwinding, fluorescent forked duplex, kinetic | Potency, µM (highest dose often 114 µM), inactives show at the highest dose activity change, negative = inhibition, hits mostly inhibitors | hit rate 0.46% among 360,000 | AID 651768, 2012; note: potency is the fitted concentration of half-maximal effect; % is set by controls: 0 for no effect and ±100 for the full control effect; nearly all actives have a fitted effect of over 55% in size
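Enzyme (20 nM final) and test compound sit together 15 min at room temperature before substrate addition. Substrate is a single-forked duplex oligonucleotide (100 nM) labelled with fluorophore and quencher, with 2 mM ATP; helicase unwinding raises red fluorescence, read kinetically.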
PI5P4Ka inh – qHTS for Inhibitors of phosphatidylinositol 5-phosphate 4-kinase (PI5P4K). Phosphatidylinositol 5-phosphate 4-kinase type-2 alpha (Homo sapiens), P48426. hit rate 1.2% among 330,000. PI5P4Kalpha enzyme, ADP-Glo luminescence, 60 min; stronger effect = lower value. max response, %; active = max response of -50% or lower; inconclusive = between -30% and -50%; inactive = -30% or higher; note: value at the top dose of about 77 µM; % is set by controls: 0 for no effect and ±100 for the full control effect
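Controls without substrate or without enzyme flank wells where PI5P4Kalpha converts substrate using 5 microM ATP (final). Incubation lasts 60 minutes at room temperature; ADP formed is read by ADP-Glo luminescence.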
Pol eta inh-1 – qHTS for Inhibitors of Polymerase Eta; recombinant Pol eta, fluorescent DNA replication assay; Potency, µM (highest dose often 114 µM), for inactives: at the top dose activity change, negative = inhibition, hits mostly inhibitors; hit rate 1.2% among 390,000; AID 588591, 2011; note: potency is the fitted concentration of half-maximal effect; % is set by controls: 0 for no effect and ±100 for the full control effect
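Pol eta at 10 nM preincubated with compounds 15 min at room temperature; reaction started with fluorescent substrate (50 nM final) and read kinetically at 0 and 10 min.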
POLB inh – qHTS Assay for Inhibitors of DNA Polymerase Beta; P06746; Pol beta primer extension/strand displacement, fluorescence kinetic; Potency, µM (series often up to 114 µM), without a hit: top-dose activity change, negative = inhibition, usual class: inhibitors; hit rate 1.3% among 340,000; AID 485314, 2010; note: potency is the fitted concentration of half-maximal effect; % is set by controls: 0 for no effect and ±100 for the full control effect
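10 nM enzyme + cpd, 15 min RT; start with substrate 50 nM final; read 0 min and after 10 min RT. Corrected, normalized data; 4-parameter Hill curve fit.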
Pol iota confirm – qHTS for Inhibitors of Polymerase Iota: Confirmatory Assay for Cherry-picked Compounds; hit rate 77% among 1,500; Pol iota primer extension, TAMRA/BHQ fluorescence; Potency, µM, hits mostly inhibitors; shares compounds with Pol kappa inh-1; note: potency is the fitted concentration of half-maximal effect
Pol kappa inh-2 – qHTS for Inhibitors of Polymerase Kappa: Confirmatory Assay for Cherry-picked Compounds; shares compounds with Pol eta inh-1; hit rate 76% among 920; purified Pol-kappa, fluorescent strand-displacement substrate; Potency, µM, usual class: inhibitors; note: potency is the fitted concentration of half-maximal effect
Pol eta inh-2 – qHTS for Inhibitors of Polymerase Eta: Confirmatory Assay for Cherry-picked Compounds. shares compounds with Pol eta inh-1. Pol eta primer extension, TAMRA/BHQ fluorescence, 10 min. AID 720502, 2013. Potency, µM, hits mostly inhibitors. hit rate 64% among 2,600; note: potency is the fitted concentration of half-maximal effect
Numbers without * were called inactive; u = inconclusive; x = not tested or not shown; ! = not confirmed by another sample; [ ] = remark or other dose. Unless noted, calls come from the whole dose curve; as a rule, active = well fitted curve in the direction sought with a large enough effect; inconclusive = small, poorly fitted or top-dose-only effect, or another doubt; inactive = no such curve, though single readings can be large; an effect the other way counts as inactive or inconclusive.

SMILES	POLI inh	Pol kappa inh-1	WRN inhibitor	PI5P4Ka inh	Pol eta inh-1	POLB inh	Pol iota confirm	Pol eta inh-2	others
Cc1occc1C(=O)N/N=C/C=C/c1ccc(N(C)C)cc1	19.7%	5.1%	-0.4%	-3.5	-13.6%	0.3%	x	x
O=C(O)CN1C(=O)N/C(=C\c2cccn2-c2ccc(P(=O)(O)O)cc2)C1=O	u	-10.0%	x	x	2.3%	x	x	x
CCC(C)NC(=O)C1CCN(S(=O)(=O)c2cc([N+](=O)[O-])ccc2Cl)CC1 (stereo not drawn)	57.7%	-11.5%	-4.5%	0.4	-17.2%	-1.3%	x	x
CC(C)c1ccc(C(=O)C[N+]2(C)CCOCC2)cc1	32.2%	18.4%	x	x	x	x	x	x
O=C(Nc1ccc(F)cc1)c1ccc(=O)[nH]n1	47.9%	-4.5%	11.9%	1.4	-12.2%	5.9%	x	x
Cc1ccc([N+](=O)[O-])cc1S(=O)(=O)Nc1ccc(C(=O)N(C)C)cc1	11.8%	0.7%	-19.5%	1.1	-14.3%	-3.5%	x	x
CC(C)c1nc(SCC(=O)Nc2nccs2)c2ccccc2n1	u	-23.8%	u	-3.2	31.6µM*	25.1µM*	53.2*	75.7*
COc1ccc(C(=O)NC2CC2)cc1OC1CCN(Cc2cc(C)c(C)cc2C)CC1	13.1%	-4.1%	1.8%	0.0	-25.2%	5.8%	x	x
CCCCNC(=O)C1c2ccccc2OCC(=O)N1CCc1c[nH]c2ccccc12 (stereo not drawn)	x	x	3.4%	-1.1	x	x	x	x
CCc1nn2c(=O)cc(COc3ccc(/C=C4\C(=N)N5N=C(CC(C)C)SC5=NC4=O)cc3)nc2s1	u	-34.9%	-15.3%[11.6 µM]	-19.1	u	u	75.2*	75.7*
N#Cc1ccc(OCC(=O)Nc2cccc(S(=O)(=O)NC3=NCCCCC3)c2)cc1	79.4µM*	-35.0%	-26.7%	u	u	x	67*	u
O=C(O)COc1ccccc1/C=N/NC(=O)/C(=C\c1ccc2c(c1)OCO2)NC(=O)c1ccccc1	u	-8.5%	-16.5%[11.6 µM]	-9.3	u	-15.0%	42.3*	u
Clc1ccccc1OCc1nnc(-c2ccccc2Br)o1	-1.1%	-5.0%	-1.6%	0.2	0.8%	6.0%	x	x
Cc1cc[n+](-c2[nH]c(=O)sc2/C=N/N=C(\[O-])c2ccncc2)cc1	39.8µM*	u	0.3%[11.6 µM]	-7.2	79.4µM*	u	53.2*	75.7*
NC[C@H](O)c1ccc(O)c(O)c1	3.98µM*!	0.708µM*!	-6.1%[11.6 µM]	0.2	-4.0%	-3.3%[57.1 µM]	1.5*	1.9*
Oc1cc2c(cc1O)[C@H]1c3ccc(O)c(O)c3OC[C@@]1(O)C2	7.94µM*	22.4µM*	44.7µM*	u	14.1µM*	x	37.7*	26.9*	Pol kappa inh-2=23.8*
O=C(N/N=C/c1ccoc1)c1ccccc1Br	u	-13.5%	-4.8%	-28.6	-22.8%	-14.8%	x	x
